Only some compounds are listed: those with a hit (about 0.9% of all), similar ones and a draw of the others.
PPARg SRC2 recr = PPARgamma-driven SRC-2 recruitment agonism; P37231; PPARgamma LBD-SRC-2 recruitment, biochemical; activation, % at 8 µM; 200,000 compounds, 0.34% hits; in the data active = activation above about 22%;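 also: 0% = vehicle and 100% = reference agonist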
Target sequence (P37231 whole entry, looked up, the tested form may be a part): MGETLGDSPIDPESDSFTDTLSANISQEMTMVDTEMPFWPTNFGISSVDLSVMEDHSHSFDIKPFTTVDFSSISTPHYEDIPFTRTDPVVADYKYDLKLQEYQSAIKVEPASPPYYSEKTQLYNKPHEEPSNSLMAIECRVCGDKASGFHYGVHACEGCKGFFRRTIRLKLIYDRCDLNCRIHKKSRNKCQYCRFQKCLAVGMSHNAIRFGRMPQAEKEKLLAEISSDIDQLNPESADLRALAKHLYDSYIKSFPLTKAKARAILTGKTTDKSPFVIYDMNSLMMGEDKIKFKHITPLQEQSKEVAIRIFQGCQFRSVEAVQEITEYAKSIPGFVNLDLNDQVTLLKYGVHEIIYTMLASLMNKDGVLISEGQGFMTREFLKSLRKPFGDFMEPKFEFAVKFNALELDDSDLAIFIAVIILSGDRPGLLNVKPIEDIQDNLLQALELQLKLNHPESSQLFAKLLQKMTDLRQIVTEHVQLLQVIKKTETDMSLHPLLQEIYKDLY
SRC1 TRFRET art = flags TR-FRET format artefacts in PPARgamma SRC-1 recruitment agonist screen; 99,000 compounds, 0.34% hits; TR-FRET detection artefact counter-screen, emission ratio; stronger effect = higher value; TR-FRET ratio at 8 µM; in the data active = TR-FRET ratio above about 2300
PPARg SRC-1 ag = promotes SRC-1 coactivator recruitment by human PPARgamma; PPARgamma-SRC-1 coactivator recruitment biochemical assay; activation, % at 8 µM; 200,000 compounds, 0.41% hits; in the data active = activation above about 19%;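 also: 0% = DMSO and 100% = reference agonist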
SRC3 TRFRET art = TR-FRET artefact, counter-screen to PPARgamma/SRC-3 agonist assay; PPARgamma/SRC-3 format; stronger effect = higher value; TR-FRET ratio at 8 µM; 99,000 compounds, 0.39% hits; AID 1048
PPARg SRC-3 ag = agonists of human PPARgamma SRC-3 coactivator recruitment; P37231; biochemical PPARgamma/SRC-3 coactivator recruitment assay; activation, % at 8 µM; 200,000 compounds, 0.26% hits; AID 731; in the data active = activation above about 23%;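 also: 0% = DMSO and 100% = reference agonist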
SRC2 TRFRET art = TR-FRET artefact, counter-screen to PPARgamma/SRC-2 agonist assay | stronger effect = higher value | TR-FRET ratio at 8 µM | 200,000 compounds, 0.4% hits | AID 1049
* marks the source's active call; other numbers are inactive results; . = no result given. Rule as the data show it, unless noted: active = TR-FRET ratio above about 2000; inactive = the rest.

SMILES	PPARg SRC2 recr	SRC1 TRFRET art	PPARg SRC-1 ag	SRC3 TRFRET art	PPARg SRC-3 ag	SRC2 TRFRET art
COc1cc(C(=O)N/N=c2/sc3ccccc3n2C)cc(OC)c1OC	0	1686	-3	1477	0	1548
Cc1ccc(Sc2cnn(-c3ccccc3)c(=O)c2Cl)cc1	19	.	9	.	7	2023*
N#Cc1c(N)nc(SCC(=O)C23CC4CC(CC(C4)C2)C3)c(C#N)c1-c1ccc(Cl)cc1	2	.	99*	.	4	1336
O=C(N/N=C/c1ccc(OC(F)F)cc1OC(F)F)c1cccc(S(=O)(=O)N2CCOCC2)c1	-6	1802	-5	1449	-3	1479
O=c1[nH]c2sc3c(c2c(=O)n1Cc1ccccc1)CCC3	10	.	-1	.	-1	1537
COc1ccccc1NC(=O)c1ccc(-n2cncn2)nc1	0	1830	-5	1488	-4	1534
COc1ccc(C)cc1-n1nnnc1SCC(=O)c1ccc2c(c1)OCCO2	6	.	-9	.	-1	3766*
COc1ccc2c(Cl)c(C(=O)NN)sc2c1	0	.	-1	.	3	1487
CCOc1ccc(S(=O)(=O)Nc2ccccc2C(=O)NCc2ccco2)cc1	5	.	9	.	10	1630
Cc1ccccc1N=C(NO)c1nonc1N	14	1881	11	1781	8	1760
Cc1cc(N2CCC(C(=O)NC3CC3)CC2)nc(-c2ccccc2)n1	-2	.	5	.	-7	1506
CC(C(=O)Nc1ccc2c(c1)OCCO2)c1ccc([N+](=O)[O-])cc1 (stereo not given)	0	1602	-2	2361*	5	1717
CC(=O)Nc1ccc(C(=O)Nc2nc(-c3ccccn3)cs2)cc1	2	1947	7	1655	-1	1977*
CN1CCc2c(sc3c2C(=O)NC(c2ccc(-c4cccc(Cl)c4)o2)N3)C1 (stereo not given)	8	2385*	17	1691	8	1595
CC(=O)CSc1nc(N)c(C#N)c(-c2cccs2)c1C#N	-2	.	1	.	-4	1500
Cc1cc(C)c(C)c(S(=O)(=O)NC2CCN(Cc3ccccc3)CC2)c1C	4	1954	-7	1441	1	1669
CCCCNC(=O)CSc1nc2ccccc2n1S(=O)(=O)c1ccc(Cl)cc1	0	1668	-4	1560	4	1627
O=C(O)C1=C[C@@H](c2csc3ccccc23)C[C@@H](OCc2ccc(CO)cc2)O1	6	1697	1	1610	4	1553
CCCSc1nc(C)nc2c1c(=O)n(C)c(=O)n2C	0	.	24*	.	-2	1545
CCNc1nc(Oc2ccc(F)cc2)cc(C(F)(F)F)n1	4	1898	-3	1498	4	1629
CCCCNC(=O)c1ccc2c(SCC(=O)O)c3c(nc2c1)CCCC3	-4	1557	-4	1511	0	1528
O=C(c1ccc(Cn2c(=S)[nH]c3ccc(N4CCOCC4)cc3c2=O)cc1)N1CCN(c2ccc(F)cc2)CC1	17	3474*	20	3426*	14	2803*
C=CCN1N=C(c2ccc(NC(=O)c3ccccc3)cc2)CSC1=O	-4	1543	-1	1423	1	1436
NS(=O)(=O)c1ccc(N/C=C\C(=O)c2ccc(F)cc2)cc1	-9	1676	-2	1596	-2	1546
CC(/C=N/NC(=O)NC1CCCCC1)=C\c1ccccc1	7	2009	-1	1722	2	2081*
SMILES	PPARg SRC2 recr	SRC1 TRFRET art	PPARg SRC-1 ag	SRC3 TRFRET art	PPARg SRC-3 ag	SRC2 TRFRET art
CC(C)c1ccc(C(=O)NNC(=O)C2CC=CCC2C(=O)O)cc1 (stereo not given)	6	1875	-4	1510	2	1598
Cc1cc(C)c(S(=O)(=O)N2CCN(C(=O)N(C)C)CC2)c(C)c1	5	1879	-3	1731	1	1444
O=C(CCn1c(=S)oc2ccccc21)Nc1ccc(F)cc1	0	1871	7	1616	2	1550
CCOC(=O)C1CCN(C(=O)N(CC)CC)CC1	7	1985	8	1710	9	1701
Cc1c(N=NC2=C(O)CC(C)(C)CC2=O)c(=O)n(-c2ccccc2)n1C	4	1715	4	1644	2	1635
O=C(CCCl)N(Cc1nc2ccccc2c(=O)[nH]1)Cc1cccs1	5	1902	0	1623	1	1703
NNc1nc2cccnc2n(CCNc2ncc(C(F)(F)F)cc2Cl)c1=O	1	1823	-6	1447	2	1488
Cc1cc(C)cc(-n2c(C)cc(/C=N/NC(=O)c3ccncc3)c2C)c1	4	2092	1	1610	1	1986*
COc1cccc(CSc2nc3cc4c(cc3cc2C)OCCO4)c1	11	2000	9	2784*	7	1704
CC(C)CCSc1nc(N)c(C#N)cc1C#N	16	.	11	.	-2	2957*
CC(=O)c1cccc(NC(=O)c2cc3ccccn3n2)c1	24*	.	6	.	4	1832
CSc1cc(-c2ccc(Cl)cc2)n(Cc2ccccc2)c(=O)c1C#N	5	.	6	.	43*	1632
Cc1cccc(NC(=O)CSc2nnc(CNC(=O)c3cccs3)o2)c1C	-1	1555	3	1512	-1	1547
O=C(NC(Cc1ccccc1)C(=O)O)/C(=C/c1ccccc1)NC(=O)c1cccc(Br)c1 (stereo not given)	4	1857	8	1700	6	1489
Cc1ccc(CN2CCN(Cc3cccc(OCCO)c3)CC2CCO)o1 (stereo not given)	22*	1857	5	1698	3	1711
CCn1cc(CNCc2cn(C)nc2-c2ccc(C3CCCCC3)cc2)cn1	3	1896	22*	1641	0	1699
FC(F)(F)c1nnc2n1N=C(c1cccs1)CS2	7	1871	4	1638	5	1752
CCn1c(=O)cc(OCC(=O)N2CCCC2)c2ccccc21	2	.	9	.	4	1703
Cc1ccc(N2C(=O)CSC2c2cccs2)cc1 (stereo not given)	5	.	-3	.	12	1646
COc1cc(OC)nc(-n2ncc(Br)c(Br)c2=O)n1	17	2201	3	1724	0	1559
Cc1ccc2oc(=O)cc(CN3CCC(C)CC3)c2c1	23*	.	-3	.	13	1609
Cc1cc(N/N=C/c2ccc([N+](=O)[O-])o2)nc2ccccc12	10	1831	11	2083*	9	1789

Source: PubChem
